Source: PubChem BioAssay (National Center for Advancing Translational Sciences (NCATS))
This is a sample that favours compounds with a hit; in the whole collection about 8.1% have one here.
ELG1 DNA repair: blocks ELG1-dependent DNA repair in HEK293T cells | 330,000 tested, 2.3% active | AID 504467 | Potency, µM (highest dose often 46.1 µM), for the others: at the highest dose activity change, negative = inhibition, actives largely listed as inhibitors | HEK293T ELG1-luciferase reporter, luminescence, 16 h; DNA damage induced by 5-fluorouridine; note: % is set by controls: 0 for no effect and ±100 for the full control effect; nearly all actives have a fitted effect of over 55% in size
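DMSO vehicle served as the neutral condition. Each well held 2,000 cells given 5-fluorouridine plus compound; after 16 hr at 37 °C/5% CO2, ONE-Glo was added and luciferase measured 30 min later.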
MCF10A rerep: induces DNA re-replication in MCF 10a normal breast cells; AID 624296; 350,000 tested, 2.9% active; MCF 10A DNA re-replication, Hoechst nuclear intensity, 48 h; Potency, µM (series often up to 46.1 µM), without a hit: at the top dose activity, positive = re-replication, actives largely listed as activators; note: % of control where 0% means no effect; nearly all actives have a fitted effect of over 50% in size
SW480 rereplic: DNA re-replication induction in SW480 cells; 340,000 tested, 1.8% active; Potency, µM (doses to about 46.1 µM), for inactives: at the highest dose re-replication activation, most hits filed as activators; SW480 DNA re-replication, Hoechst DNA content imaging, 48 h; AID 624297; note: % of control where 0% means no effect; nearly all actives have a fitted effect of over 55% in size
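Per well, 250 cells were exposed to pinned compound for 48 hr. Nuclear DNA was visualised with Hoechst (40 min, 37 C) and total object intensity recorded by fluorescence scanning.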
KB-3-1 cytotox: KB-3-1 parental cell cytotoxicity; KB-3-1 viability, CellTiter-Glo ATP luminescence, 72 h; AID 1347075; Potency, µM (series often up to 46.1 µM), actives largely listed as cytotoxic; 400,000 tested, 1.4% active; note: % is set by controls: 0 for no effect and ±100 for the full control effect; nearly all actives have a fitted effect of over 60% in size
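Viability of parental KB-3-1 cells, measured by CellTiter-Glo luminescence, followed a 72 h incubation at 37 °C with pinned compounds in phenol-red-free DMEM containing 10% FBS.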
KB-V1 MDR tox: KB-V1 MDR subline cytotoxicity; KB-V1 MDR cells viability, CellTiter-Glo, 72 h; Potency, µM (top dose mostly 46.1 µM), hits mostly cytotoxic; 400,000 tested, 3.4% active; AID 1347076; note: % is set by controls: 0 for no effect and ±100 for the full control effect; nearly all actives have a fitted effect of over 60% in size
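Drug-selected KB-V1 cells, grown in DMEM lacking phenol red with 10% FBS, receive compound titrations; after three days at 37 degrees C, surviving cell ATP is quantified by CellTiter-Glo luminescence and responses normalized and curve-fitted.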
An asterisk follows results filed as active; i = inactive; ? = inconclusive; . = no result given; [ ] = dose if it differs, or a comment. Calls come from the whole dose curve; as a rule, active = well fitted curve in the direction sought with a large enough effect; inconclusive = small, poorly fitted or top-dose-only effect, or another doubt; inactive = no such curve, though single readings can be large; an effect the other way counts as inactive or inconclusive. Potency is the fitted concentration of half-maximal effect.

SMILES	ELG1 DNA repair	MCF10A rerep	SW480 rereplic	KB-3-1 cytotox	KB-V1 MDR tox
Cc1ccc(S(=O)(=O)N2CCCC2CNC(=O)C(=O)NCc2cccs2)cc1 (stereo not given)	-15%	18%	?	?	13µM*
O=C(Nc1cccc(C(F)(F)F)c1)N1CCC(c2nc(-c3ccc(F)cc3)no2)CC1	?	?	8%	i	2.6µM*
CC(C)COC(=O)N1CCN(S(=O)(=O)c2ccc3c(c2)CCC3)CC1	1%	7%	-9%	i	15µM*
Cc1[nH]n(-c2ccc([N+](=O)[O-])cc2)c(=O)c1C=NCCN1CCN(C(=O)c2cccc(F)c2)CC1	2%	21%	-2%	i	16µM*
CC(OC(=O)c1cc2sccc2n1C)C(=O)NCc1ccc(F)cc1 (stereo not given)	-29%	11%	-2%	i	?
O=C(c1ccc(Cl)cc1)N1CCc2c([nH]c3ccccc23)C1C(F)(F)F (stereo not given)	?	?	14%	i	i
CN(Cc1c(F)cccc1Cl)C(=O)c1cccc(S(=O)(=O)NCc2ccccc2)c1	-10%	14%	-5%	i	i
O=S(=O)(c1ccc(F)cc1)N1CCCC(c2nc(-c3ccc(F)cc3)no2)C1 (stereo not given)	?	?	-2%	i	i
COc1ccc(-c2cc(-c3cc(C)ccc3O)[nH]n2)cc1	?	18µM*	?	?	?
CCOC(=O)c1ccc(S(=O)(=O)N2CCN(C)CC2)cc1	9%	5.2µM*	-22%	i	i
Cc1nn(Cc2ccc(Cl)cc2Cl)c(C)c1NC(=O)c1sc2ccccc2c1Cl	-3%	9%	-3%	i	i
Cc1nn(-c2ccccc2)c2sc(C(=O)NNC(=O)COc3ccccc3)cc12	?	0%	-1%	i	i
COc1ccc(-n2nc(C(=O)NCC(=O)NCc3ccc(F)cc3)c3ccccc3c2=O)cc1	16µM*	7%	-1%	i	i
CCCNC(=O)C1(C)CCCN(C(=O)c2cc3ccccc3s2)C1 (stereo not given)	.	.	.	i	i
N#Cc1nc(-c2ccco2)oc1N1CCc2ccccc2C1	?	?	10%	i	8.2µM*
Cc1ccc(NC(=O)CSc2nc3ccccc3c(=O)n2CCCN2CCCCC2)cc1C	-1%	15µM*	?	?	?
NS(=O)(=O)c1ccc(NC(=O)C2CCCN(S(=O)(=O)c3ccc(F)cc3)C2)cc1 (stereo not given)	-23%	0%	-7%	i	i
O=C(c1ccc(N2CCN(S(=O)(=O)c3ccccc3)CC2)c([N+](=O)[O-])c1)N1CCOCC1	?	1%	2%	i	3.7µM*
Cc1cc(C)nc(NC(=NCCc2c[nH]c3ccccc23)NC(=O)Nc2ccc(Cl)c(Cl)c2)n1	?	?	2%	?	i
CC[C@H](C)C(=O)O[C@H]1CCC=C2C=C[C@H](C)[C@H](CC[C@@H]3C[C@@H](O)CC(=O)O3)[C@H]21	6%	-15%	?	?	?
Cc1ccc(C(C)C)c(OCC(=O)N/N=C/C2CCCCC2)c1	-12%	7%	-9%	i	i
Cc1ccc2c(C)ccnc2c1	.	.	.	i	i
CC(=O)C1C(c2ccc(Br)cc2)c2c(noc2C)CC1(C)O (stereo not given)	?	3%	2%	i	i
CCOC(=O)c1cnc2ccc(C)cc2c1OCc1cc(F)cc(F)c1	?	11%	-4%	i	i
CC1CC(C)CN(C(=O)/C=C/c2ccc([N+](=O)[O-])s2)C1 (stereo not given)	?	22%	?	i	?
SMILES	ELG1 DNA repair	MCF10A rerep	SW480 rereplic	KB-3-1 cytotox	KB-V1 MDR tox
N#Cc1ccccc1OCC(=O)Nc1cccc(S(=O)(=O)N2CCCCCC2)c1	18µM*	?	1%	.	.
Cc1cc(Br)cc2c(C(=O)NCC3CCCO3)cc(-c3cccs3)nc12 (stereo not given)	?	15µM*	?	.	.
COc1cc(-c2cc3nc(NCCOc4ccccc4)ccn3n2)cc(OC)c1OC	.	.	.	?	16µM*
OCCC1CN(Cc2cnc(N3CCCC3)s2)CCN1C1CCCC1 (stereo not given)	6%	14%	-5%	i	i
COc1ccc(CCNc2nc(=S)[nH]c3cc(OC)c(OC)cc23)cc1OC	-4%	2%	-2%	i	i
CCCSC1=C(C#N)C(c2ccc(OC)cc2)C2=C(CC(C)(C)CC2=O)N1 (stereo not given)	-8%	?	10%	i	i
C[C@H](NC(=O)c1nc[nH]c1C(=O)N[C@@H](Cc1ccccc1)C(=O)OC(C)(C)C)C(=O)OC(C)(C)C	?	?	15%	?	?
O=C(c1ccccc1)N1N=C(c2ccccc2)CC1c1ccccc1 (stereo not given)	-4%	30%	?	i	i
COc1cc(/C=N/NC(=S)NC2CC3CC2C2C=CCC32)ccc1O (stereo not given)	3%	-4%	?	?	?
COc1ccc(S(=O)(=O)N2CCOC2CNC(=O)C(=O)NCCc2c[nH]c3ccccc23)cc1C (stereo not given)	26µM*	4%	8%	i	i
CCCCOc1ccc(S(=O)(=O)NNC(=O)C2Cc3c(ccc4ccccc34)O2)cc1 (stereo not given)	-5%	21µM*	?	i	i
CC(Oc1cccc(Cl)c1)C(=O)Nc1ccc(S(=O)(=O)N(C)C2CCN(C)CC2)cc1 (stereo not given)	5%	?	13%	i	23µM*
O=C(Nc1ccccc1)N1CCC(c2nc(-c3ccc(S(=O)(=O)N4CCOCC4)cc3)no2)CC1	?	1.8µM*	5.8µM*	4.6µM*	4.1µM*
COCc1ccc(C(=O)N2CCCC(Nc3ccc(C(C)C)cc3)C2)o1 (stereo not given)	-5%	1%	-4%	.	.
CN(C)S(=O)(=O)c1cccc(COc2ncnc3c(Cl)cc(Cl)cc23)c1	18µM*	6%	-12%	i	i
CC1CC(C)CN(c2nc3c(c(=O)[nH]c(=O)n3C)n2CCCSc2nc3ccccc3s2)C1 (stereo not given)	.	-2%	-7%	i	4.1µM*
COCCCNC(=O)c1c(N)n(-c2ccc(S(N)(=O)=O)cc2)c2nc3ccccc3nc12	11%	7.3µM*	9.2µM*	i	i
Cc1ccc(OCc2nnc(SCC(=O)O)n2-c2ccccc2)cc1	.	3%	-3%	i	i
CC[n+]1c(/C=C2\Sc3ccccc3N2C)ccc2cccc(C)c21	?	-6%	-10%	0.46µM*	16µM*
CC1(C(=O)NS(=O)(=O)c2cccs2)CCN1C(=O)CC1CCCCC1 (stereo not given)	.	.	.	i	i
O=C1/C(=C\c2ccc3ccccc3c2)CCCc2ccccc21	?	5.8µM*	?	5.2µM*	7.3µM*
Cc1cc(OCCOCCNC(C)C)cc(C)c1Cl	-7%	0%	0%	?	?
O=C(COc1ccc2ccccc2c1)Nc1ccc(Br)cc1C(=O)O	8%	9.2µM*	-3%	?	i
COc1cc2c(cc1OC)CN(CC(=O)Nc1ccc(S(=O)(=O)N3CCCC3)cc1)CC2	?	?	14%	i	i
CN(CC(=O)Nc1ccccc1C(F)(F)F)C(=O)COc1cccnc1[N+](=O)[O-]	-9%	-5%	-13%	i	?
